Mtb FBA inh – inhibits M. tuberculosis FBA enzyme; purified M. tuberculosis FBA, fluorescence read-out; inhibition, % at 1 µM; 2.3% of 360,000 active; AID 588726; in the data active = inhibition above about 27%
GDH-TPI counter – inhibits GDH-TPI coupling enzymes, artifact for Mtb FBA screen | GDH-TPI coupled enzyme counterscreen, NADH absorbance | inhibition, % at 4.8 µM | 1.2% of 360,000 active; in the data active = inhibition above about 30%
BJeLR viability – kills HRASV12-expressing BJeLR cells. BJeLR (HRASV12) viability, CellTiter-Glo ATP luminescence, 48 h. inhibition, % (concentration not given with the values). 0.17% of 300,000 active. AID 1554; in the data active = inhibition above about 50%; inconclusive = no clear call, values can overlap the other calls
RecA splice inh – blocks M. tuberculosis RecA intein splicing; 0.75% of 290,000 active; cell-free RecA intein splicing, fluorescence; P9WHJ3; AID 2221; inhibition, % (concentration not given with the values); in the data active = inhibition above about 30%; inconclusive = no clear call, values can overlap the other calls
Target sequence (P9WHJ3 whole entry, looked up, canonical isoform): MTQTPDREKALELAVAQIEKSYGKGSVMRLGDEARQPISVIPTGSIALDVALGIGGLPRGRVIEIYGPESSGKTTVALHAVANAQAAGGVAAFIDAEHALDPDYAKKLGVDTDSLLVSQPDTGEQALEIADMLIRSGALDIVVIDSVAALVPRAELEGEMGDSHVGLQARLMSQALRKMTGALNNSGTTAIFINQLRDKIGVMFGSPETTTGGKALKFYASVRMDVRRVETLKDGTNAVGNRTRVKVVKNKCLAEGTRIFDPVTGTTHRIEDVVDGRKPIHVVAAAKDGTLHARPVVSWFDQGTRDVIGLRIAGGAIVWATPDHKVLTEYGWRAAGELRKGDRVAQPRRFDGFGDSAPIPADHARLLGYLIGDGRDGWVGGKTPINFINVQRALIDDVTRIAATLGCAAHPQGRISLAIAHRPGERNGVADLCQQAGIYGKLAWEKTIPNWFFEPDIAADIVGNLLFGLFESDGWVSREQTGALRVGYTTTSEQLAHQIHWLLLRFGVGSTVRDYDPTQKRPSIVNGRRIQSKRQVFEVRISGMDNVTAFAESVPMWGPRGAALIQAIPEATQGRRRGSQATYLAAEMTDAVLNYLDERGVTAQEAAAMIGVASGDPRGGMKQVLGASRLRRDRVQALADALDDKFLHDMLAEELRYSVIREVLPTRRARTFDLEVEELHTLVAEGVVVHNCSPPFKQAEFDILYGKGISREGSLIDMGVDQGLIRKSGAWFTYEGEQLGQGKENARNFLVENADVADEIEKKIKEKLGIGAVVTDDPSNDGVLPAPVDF
PrPC TRFRET – inhibitors of human cell surface prion protein PrPC; TR-FRET read-out; inhibition, % at 13.8 µM; 0.43% of 370,000 active; AID 720596; in the data active = inhibition above about 24%
GFP chromophore – counter-screen: blocks GFP chromophore formation; EC50, µM; shares compounds with RecA splice inh; cell-free GFP chromophore formation, fluorescence; 83% of 2,100 active; AID 434968; call rule not given here
Numbers stand for hits. Hits are enriched below; roughly 4.2% of the tested compounds scored in any of these assays.

`O=C(NCc1cccnc1)O[C@H]1CC[C@@]23CCCN2C(=O)CCC[C@H]3C1` gave PrPC TRFRET inactive.
Screening Cc1ccc(S(=O)(=O)/N=C2\C=C(Nc3cccc(C(=O)O)c3)C(=O)c3ccccc32)cc1 returned Mtb FBA inh inactive, GDH-TPI counter inactive, BJeLR viability inactive, RecA splice inh 95, PrPC TRFRET inactive and GFP chromophore 0.51.
N#CC(C#N)C(c1ccsc1)c1c(-c2ccccc2)[nH][nH]c1=O (stereo not given) was read as Mtb FBA inh inactive, GDH-TPI counter inactive, BJeLR viability inactive, RecA splice inh 85.8, PrPC TRFRET inactive and GFP chromophore 7.57.
Screening COc1cc2nc(C3CCC3)n(NC(=O)C3CCCC(OC)C3)c(=O)c2cc1OC (stereo not given) returned Mtb FBA inh inactive, GDH-TPI counter inactive, BJeLR viability inactive, RecA splice inh inactive and PrPC TRFRET inactive.
Screening CN1c2ccc(-c3cccc(F)c3)cc2[C@H]2[C@H](CCN2S(=O)(=O)c2cccc(F)c2)[C@H]1CO returned PrPC TRFRET inactive.
`N#Cc1c(C#N)c(O)c2ccccc2c1O` gave Mtb FBA inh inactive, GDH-TPI counter inactive, BJeLR viability inactive, RecA splice inh 83.8, PrPC TRFRET inactive and GFP chromophore 2.42.
For O=c1[nH]c(Nc2ccccc2Cl)cc2ccccc12 the results were Mtb FBA inh inactive, GDH-TPI counter inactive, BJeLR viability inactive, RecA splice inh 86.0, PrPC TRFRET inactive and GFP chromophore 16.4.
For Cc1ccc(S(=O)(=O)/N=C2\C=C(Nc3cccc(C(=O)O)c3)C(=O)c3ccccc32)c(C)c1 the results were Mtb FBA inh inactive, GDH-TPI counter inactive, BJeLR viability inactive, RecA splice inh 82, PrPC TRFRET inactive and GFP chromophore inactive.
Screening Cc1[nH]nc2c1C(c1ccsc1C)C(C#N)=C(N)O2 (stereo not given) returned Mtb FBA inh inactive, GDH-TPI counter inactive, BJeLR viability inactive, RecA splice inh 48, PrPC TRFRET inactive and GFP chromophore 28.
For CC(=O)c1cc(-c2ccccc2-c2ccccc2)c(=O)n2c1CCC2 the results were PrPC TRFRET inactive.
For Cc1cc(OC(C)C(=O)NC2CCN(Cc3ccccc3)CC2)c2c(C)cc(=O)oc2c1 (stereo not given) the results were Mtb FBA inh inactive, GDH-TPI counter inactive, BJeLR viability inactive and RecA splice inh inactive.
For c1nc(NCC2CCCC2)c2cc(-c3ccc4c(c3)OCO4)ccc2n1 the results were PrPC TRFRET inactive.
For COc1ccc(/C=C2\SC(=S)N(CCCC(=O)Nc3ccc(O)cc3)C2=O)cc1 the results were Mtb FBA inh inactive, GDH-TPI counter inactive, BJeLR viability inactive, RecA splice inh 40, PrPC TRFRET inactive and GFP chromophore inactive.
`N=C1N(C(=O)OCc2ccccc2)/C(=C\C2=CCCCC2)C(Cc2ccccc2)N1Cc1ccccc1` (stereo not given) gave PrPC TRFRET inactive.
For O=C(c1ccccc1C(F)(F)F)N1CCC(Oc2cccnc2)CC1 the results were PrPC TRFRET inactive.
Screening N=C1CCC(=N)c2c1c(O)c1ccccc1c2O returned Mtb FBA inh inactive, GDH-TPI counter inactive, BJeLR viability inactive, RecA splice inh 90.7 and GFP chromophore 27.6.
`CC(=O)c1c(C)nc(-c2ccc(Cl)cc2)nc1N=CN(C)C` gave Mtb FBA inh inactive, GDH-TPI counter inactive, BJeLR viability inactive, RecA splice inh inactive, PrPC TRFRET inactive and GFP chromophore inactive.
For Cc1cc(NC(=O)c2ccc(NS(=O)(=O)c3ccccc3)cc2)no1 the results were PrPC TRFRET inactive.
`CC(C)(C)c1ccc(S(=O)(=O)/N=C2\C=C(NS(=O)(=O)c3ccccc3)C(=O)c3ccccc32)cc1` gave Mtb FBA inh inactive, GDH-TPI counter inactive, BJeLR viability inactive, RecA splice inh 63, PrPC TRFRET inactive and GFP chromophore 7.9.
For Cc1cc(C)n(-c2nc(NCC(C)O)c3c4c(sc3n2)CCCC4)n1 (stereo not given) the results were Mtb FBA inh inactive, GDH-TPI counter inactive, BJeLR viability inactive, RecA splice inh inactive and PrPC TRFRET inactive.
Screening COc1ccc(N(C(=O)c2ccco2)S(=O)(=O)c2cccs2)cc1 returned Mtb FBA inh inactive, GDH-TPI counter inactive, BJeLR viability inactive, RecA splice inh 33, PrPC TRFRET inactive and GFP chromophore inactive.
Screening CCN1CCN(CC(=O)N2N=C(c3cccs3)CC2c2ccc(F)cc2)C(=O)C1=O (stereo not given) returned Mtb FBA inh inactive, GDH-TPI counter inactive, BJeLR viability inactive, RecA splice inh inactive and PrPC TRFRET inactive.
`CCOc1ccc(CCNC(=O)C2CCCCC2)cc1OCC` gave PrPC TRFRET inactive.
O=C(Nc1cccc(Cl)c1)OCCN1CCCC12CCC(c1ccccc1)CC2 (stereo not given) was read as PrPC TRFRET inactive.
For CC(C)(C)c1ccc(S(=O)(=O)N2CCCC(C(=O)NCc3ccco3)C2)cc1 (stereo not given) the results were PrPC TRFRET inactive.
For CCOC(=O)CN1C(=O)N[C@@H](c2cccc(C(F)(F)F)c2)C(C(C)=O)=C1C the results were Mtb FBA inh inactive, GDH-TPI counter inactive, BJeLR viability inactive, RecA splice inh 34.9 and GFP chromophore inactive.
For CCOC(=O)c1c(CC(C)C)csc1NC(=O)CCl the results were Mtb FBA inh inactive, GDH-TPI counter inactive, BJeLR viability inactive, RecA splice inh 51.7, PrPC TRFRET inactive and GFP chromophore inactive.
O=C(c1ccco1)N1CCN(C(=O)C2CCCO2)CC1 (stereo not given) was read as Mtb FBA inh inactive, GDH-TPI counter inactive, BJeLR viability inactive, RecA splice inh inactive and PrPC TRFRET inactive.
`COc1ccc(OC)c(N2C(=O)C(Cl)=C(N3CCCCC3)C2=O)c1` gave Mtb FBA inh inactive, GDH-TPI counter inactive, BJeLR viability inactive, RecA splice inh 62.6, PrPC TRFRET inactive and GFP chromophore 16.9.
For CC1(S(=O)(=O)O)CC(=O)c2ccccc2C1=O (stereo not given) the results were Mtb FBA inh inactive, GDH-TPI counter inactive, BJeLR viability inactive, RecA splice inh 93.2, PrPC TRFRET inactive and GFP chromophore 4.29.
Screening COc1cccc(/C=C2\SC(=S)N(CCCC(=O)N3CCCC3)C2=O)c1 returned Mtb FBA inh inactive, GDH-TPI counter inactive, BJeLR viability inactive, RecA splice inh 33, PrPC TRFRET inactive and GFP chromophore inactive.
For Cc1noc(C)c1COC(=O)Cc1ccc(Br)cc1 the results were Mtb FBA inh inactive, GDH-TPI counter inactive, BJeLR viability inactive, RecA splice inh inactive, PrPC TRFRET inactive and GFP chromophore inactive.
CS(=O)(=O)N(CC(=O)N/N=C/c1cc([N+](=O)[O-])ccc1Cl)c1ccccc1 was read as Mtb FBA inh inactive, GDH-TPI counter inactive, BJeLR viability inactive, RecA splice inh inactive and PrPC TRFRET inactive.
For COC(=O)C1CN(Cc2cn(Cc3ccc(F)cc3)nn2)CCS(=O)(=O)N1Cc1ccc(F)cc1 (stereo not given) the results were PrPC TRFRET inactive.
Screening Cc1cc(C2C(C#N)=C(N)Oc3n[nH]c(C)c32)c(C)s1 (stereo not given) returned Mtb FBA inh inactive, GDH-TPI counter inactive, BJeLR viability inactive, RecA splice inh 81, PrPC TRFRET inactive and GFP chromophore 37.
